In the library only some 1.6% were active in any assay of this set; here they are far more common.
eIF4E-4G inh: inhibitors of eIF4E and eIF4G interaction in translation initiation; P63073+Q04637; TR-FRET eIF4E-eIF4GI(517-606) binding, 2 h; inhibition, % at 21.7 µM; actives 0.37% (n = 220,000);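 active means inhibition above about 30%, limit read from the data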;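 further: 0% = full FRET control wells and 100% = background wells lacking eIF4GI fragment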
PERK inh: human PERK inhibition, primary cell-based screen. Q9NZJ5. CHO PERK-DD fusion, SEAP luminescence translation reporter. inhibition, % at 5.6 µM. actives 0.17% (n = 220,000). AID 1416;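 active means inhibition above the mean inhibition of all tested compounds plus 3 SD, set separately per screening campaign, cut at about 2.9% in these data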;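 further: PERK kinase domain activated by AP20187 dimerizer at 100 nM; 0% = DMSO with dimerizer and 100% = rapamycin at 8.4 µM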
eIF4H inh: inhibitors of RNA binding by human eIF4H. Q15056. actives 0.94% (n = 290,000). AID 2012. eIF4H fluorescence polarization binding assay. inhibition, % at 35 µM;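 further: calls also rest on retests at 20 µM and on dose response follow-up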
PABP1 MLLE inh: blocks PAM2 peptide binding to the PABP1 MLLE domain. actives 0.36% (n = 360,000). AID 588489. GST-MLLE / FITC-PAM2 fluorescence polarization. inhibition, % at 20 µM. P11940; in the data active means inhibition above about 35%, passing the limit was not always enough;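 further: plate controls were DMSO wells with GST-MLLE for no effect and wells lacking GST-MLLE protein for full effect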
PABP polyA inh: PABP-poly(A) binding inhibition; P11940; PABP-poly(A) RNA binding, fluorescence polarization; calls only at 35 µM; actives 1% (n = 290,000); AID 2014;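 further: calls also rest on retests at 20 µM and on dose response follow-up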
Active calls of the source: *; i = inactive; ? = inconclusive; / = not tested or not shown; + = active, no number; [ ] = remark or other dose. Unless noted, how the calls were made is not given here.

SMILES	eIF4E-4G inh	PERK inh	eIF4H inh	PABP1 MLLE inh	PABP polyA inh
O=C1CCCC2=C1Sc1ccccc1N2	5.3	1.5	43.3	42.6*	i
Cc1ccc(SC2CC(=O)N(c3ccc4c(c3)OCCO4)C2=O)cc1 (centres undefined)	3.4	1.2	-8.0	42.5*	i
O=C(NCC1CCCO1)c1cc2ccccc2o1 (centres undefined)	/	/	1.9	-2.2	i
Cc1ccc(/C=C/C(=O)N2CCc3ccccc32)o1	23.0	0.8	67.8	17.7	i
CCCNC(=O)OC[C@H]1O[C@H](CCO/N=C(\C)CCN2CCc3nc(-c4ccccc4)c(-c4ccccc4)cc3C2)C=C[C@@H]1Oc1ccc(OC)cc1	-2.8	-0.3	68.1*	/	i
COc1cc(CNc2nccn3ccnc23)cc(OC)c1	/	/	/	9.5	/
Cc1ccc(-c2cc(C(=O)NCc3ccco3)c3ccccc3n2)o1	11.6	-0.2	85.6*	15.5	+
CCOC(=O)c1c(NC(=O)c2ccccc2)sc2c1CCc1ccccc1-2	-4.1	-0.1	7.7	43.4*	i
COc1ccc(/C=C/C(=O)OCc2cc(=O)n3c(n2)sc2ccccc23)cc1	0.7	0.9	-7.2	17.1	i
COc1ccccc1OCC(=O)Nc1nnc(-c2ccco2)s1	-0.5	0.2	95.9*	10.0	+
CCc1cccc(NS(=O)(=O)c2ccc3c(c2)NC(=O)CC(=O)N3)c1	-0.4	0.5	-4.6	21.9	i
CCN(CC)CCCN1C(=O)CSC1c1ccc([N+](=O)[O-])cc1 (centres undefined)	1.5	0.9	-14.3	42.4*	i
O=C(O)c1cccc(-c2ccc(/C=N/Nc3ccc([N+](=O)[O-])cc3)o2)c1	3.5	0.2	54.1	-140.6	+
COc1cc(NC(=O)CN(C)S(=O)(=O)c2ccc3c(c2)CC(C)N3C(C)=O)cc(OC)c1OC (centres undefined)	/	/	8.6	-14.0	i
CCOC(=O)N1CCN(C(=O)CSc2nnc(C3COc4ccccc4O3)o2)CC1 (centres undefined)	3.1	1.2	-0.1	13.3	i
COC(=O)C1CCN(CC(=O)Nc2sc3c(c2C#N)CCC3)CC1	0.9	0.4	12.8	-5.8	i
O=c1nc2n(c3sc4c(c13)CCCC4)C(CBr)CS2 (centres undefined)	3.6	-0.4	-11.1	39.7*	i
Nc1ccn([C@@H]2O[C@H](CNCc3ccc(Oc4cc(-n5cccn5)ncn4)cc3)[C@@H](O)[C@H]2O)c(=O)n1	/	/	/	-8.7	/
CCC(=O)NNC(=O)CCC(=O)Nc1cccc(Cl)c1C	4.5	3.0*	30.1	9.1	i
Cc1ccc(C2(C(=O)N3CCC(n4nc(-c5ccccc5)oc4=O)CC3)CC2)cc1	/	/	-9.6	2.6	i
CCC(=O)N=c1ccn(C2=Nc3ccccc3NC2=C(C#N)C#N)cc1	-2.1	-0.1	73.1*	10.7	+
O=c1[nH]ncn1-c1cccc(C(F)(F)F)c1	-5.0	-0.8	58.8*	0.1	i
O=C(c1oc2ccccc2c1CSCc1ccccc1)N1CCN(c2ncccn2)CC1	-8.1	-0.8	16.1	68.7*	i
N=c1c2cn[nH]c2nc(SCC(=O)c2ccc(Br)cc2)n1-c1ccc(Br)cc1	-1.1	0.3	-9.7	-27.0	i
CC(C)NC(=O)CCCc1ccccc1	5.9	1.2	-13.9	2.1	i
SMILES	eIF4E-4G inh	PERK inh	eIF4H inh	PABP1 MLLE inh	PABP polyA inh
COc1ccccc1CNC(=O)c1cnccn1	-4.8	-0.1	53.5	-6.0	+
Cc1c(-n2c(O)c(C3=c4ccccc4=NC3=O)sc2=O)c(=O)n(-c2ccccc2)n1C	-2.7	1.3	-7.7	46.9*	i
COc1ccc(N=C2S/C(=C\c3ccc(OC(C)C(=O)O)c(OC)c3)C(=O)N2CCc2c[nH]c3ccccc23)cc1 (centres undefined)	9.0	1.7	?	-6.9	+
NC(=O)c1nsc(C(=O)N(c2cccc(F)c2)C(C(=O)NC2CCCC2)c2ccc(O)cc2)c1N (centres undefined)	/	/	-4.7	-11.0	i
Cc1cc(C)c(S(=O)(=O)c2ccccc2)c(=O)[nH]1	/	/	-12.2	-1.2	i
Oc1ccc2ccccc2c1C=Nc1ccc(Cl)cn1	-3.7	-1.6	85.0*	-10.4	+
O=C(NC(=S)Nc1ccc2oc(=O)ccc2c1)c1ccccc1F	2.1	3.7*	-6.4	32.5	i
Cc1ccccc1-n1nc(C(=O)O)cc1-c1ccccc1	/	3.1*	-4.6	2.7	i
CN(Cc1ccccc1)S(=O)(=O)c1ccc(NC(=S)NC(=O)C(C)(C)C)cc1	2.5	0.7	1.5	36.2*	i
CCOC(=O)c1cc2c(ccn2C)n1CC(=O)N(Cc1ccccc1)c1ccccc1	-4.3	-0.3	12.3	40.8*	i
O=C(O)C(c1ccccc1)C(O)c1ccc2c(c1)OCO2 (centres undefined)	/	/	/	4.2	/
CNC(=O)C[C@H]1C(=O)N(CCc2ccccc2)C[C@@H]1CSC	/	/	/	-2.1	/
Cc1ccc2c(CC(=O)NCC3(N4CCOCC4)CCCCC3)coc2c1C	/	/	/	-2.8	/
COc1ccc(Cl)cc1NC(=O)CN(C)C(C)C(=O)NCC1CCCCC1 (centres undefined)	0.6	-0.5	1.7	2.7	i
O=C(OCC(=O)N(CCc1ccccc1)Cc1ccccc1)c1cccc(S(=O)(=O)N2CCOCC2)c1	/	/	/	-5.9	/
COC(=O)[C@@]1(Cc2ccccc2)[C@H]2C(=O)N(C)C(=O)[C@H]2[C@H]2CN=C(SC)N21	/	/	/	-4.2	/
O=C1C(Cl)=C(N2CCN(Cc3ccccc3)CC2)C(=O)N1c1ccccc1	9.6	-0.6	?	20.7	+
COCCN1CCc2[nH]c(=S)[nH]c(=O)c2C1	-2.9	0.1	-7.7	39.6	i
O=C(CN1CCN(S(=O)(=O)c2ccc3c(c2)OCCO3)CC1)Nc1cccc(F)c1	/	/	/	3.3	/
CCOc1ccc(Cc2nnc(SCC(=O)Nc3ccc(OC)cc3)n(N)c2=O)cc1	/	/	/	-6.6	/
COc1ccc(/C=N/NC2=NCCCCC2)cc1	0.2	-0.2	-23.3	6.4	i
Cc1ccccc1C(=O)Nc1cccc(C(=O)N/N=C/c2cc(Cl)cc([N+](=O)[O-])c2O)c1	36.4*	1.2	16.4	-12.2	i
NC(=S)c1cnn2c(-c3cccc(C(F)(F)F)c3)ccnc12	/	/	-4.3	38.5*	i
NS(=O)(=O)c1cccc(NC(=O)COC(=O)Cc2ccc(S(=O)(=O)N3CCOCC3)s2)c1	/	/	/	-19.3	/
Cc1c(C=O)c2ccccc2n1CC(=O)NC(C)c1ccccc1 (centres undefined)	2.1	0.8	-10.7	13.6	i
COc1ccc(/C=C/C(=O)N/C(=C\c2ccco2)C(=O)NCCc2nc3ccccc3[nH]2)cc1	0.6	-0.7	-8.2	-30.6	i
CCn1c(SCC(=O)N/N=C/C(C)=C\c2ccco2)nnc1-c1ccccc1	1.2	-0.2	51.4*	-8.1	+
CCOC(=O)C1(CCCc2ccccc2)CCN(C(=O)Cn2nc(C)nc2C)CC1	0.5	-0.9	-1.9	-5.9	i
O=C(O)c1ccc(S(=O)(=O)N2CCc3ccccc3C2)cc1	/	/	-1.3	0.4	i

Compound activity from PubChem BioAssay.
